The record followed here is PubChem BioAssay (Tox21).

Inconclusive results are not listed. Calls of active or inactive are those of the source. The call rests on the fitted dose curve.
On the % scale 0 is the no-effect control and ±100 the full control effect.

Sequence of Peroxisome proliferator-activated receptor delta (Homo sapiens) (Q03181 whole entry, looked up): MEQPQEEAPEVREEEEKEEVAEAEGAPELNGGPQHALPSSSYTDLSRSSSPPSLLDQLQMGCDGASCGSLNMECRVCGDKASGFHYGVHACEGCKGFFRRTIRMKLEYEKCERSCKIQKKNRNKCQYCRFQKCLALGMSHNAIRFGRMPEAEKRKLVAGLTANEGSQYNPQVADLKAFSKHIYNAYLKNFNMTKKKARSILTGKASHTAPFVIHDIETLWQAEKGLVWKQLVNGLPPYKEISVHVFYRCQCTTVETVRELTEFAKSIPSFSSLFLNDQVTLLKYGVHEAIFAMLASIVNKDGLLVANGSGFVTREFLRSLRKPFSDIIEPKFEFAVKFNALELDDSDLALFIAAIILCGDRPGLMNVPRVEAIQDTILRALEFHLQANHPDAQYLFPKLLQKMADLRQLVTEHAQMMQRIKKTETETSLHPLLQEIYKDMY

The assay addresses Peroxisome proliferator-activated receptor delta (Homo sapiens) (UniProt Q03181). As to the kind of experiment: qHTS assay to identify small molecule agonists of the peroxisome proliferator-activated receptor delta (PPARd) signaling pathway (AID 743212). The following applies: HEK293H PPARd-UAS-bla, beta-lactamase FRET ratio, 17 h; series mostly up to 62.6 µM. The source says:
U.S. Tox21 Program National Center for Advancing Translational Sciences [NCATS] NIH Chemical Genomics Center [NCGC] U.S. Environmental Protection Agency [EPA] National Institutes of Environmental Health Sciences [NIEHS] National Toxicology Program [NTP] U.S. Food and Drug Administration [FDA] Tox21 Assay Overview: The peroxisome proliferator-activated receptors (PPARs) are lipid-activated transcription factors of the nuclear receptor superfamily with three distinct subtypes namely PPAR alpha, PPAR delta (PPARd) and PPAR gamma. All these subtypes heterodimerizes with Retinoid X receptor (RXR) and have different physiological functions. […] To identify the compounds that activate PPAR-delta signaling, GeneBLAzer PPAR delta UAS-bla HEK293H cell line (Invitrogen, Carlsbad, CA, USA) containing a beta-lactamase reporter gene under the control of an Upstream Activator Sequence (UAS) was used to screen the Tox21 compound library.
Tox21 Assay Protocol Summary: PPARd-bla cells were dispensed at 3000 cells/6uL/well in 1536-well black wall/clear bottom plates using a Multidrop Combi (Thermo Fisher Scientific, Waltham, MA) dispenser. After the assay plates were incubated at 37 C and 5% CO2 for 5 h, 23 nL of compounds dissolved in DMSO, positive controls or DMSO only was transferred to the assay plate by a Pintool station (Kalypsys, San Diego, CA). The assay plates were incubated at 37C for 17 h. After 1 uL of LiveBLAzerTM B/G FRET substrate was added using a Bioraptr Flying Reagent Dispenser (FRD) workstation (Beckman Coulter, Indianapolis, IN, USA), the plates were incubated at room temperature for 2 h, and fluorescence intensity was measured by an Envision plate reader (PerkinElmer, Shelton, CT).
(In general: In qHTS, concentration-response curves come from the screen itself.)
As to `CC(=O)OCC1=C(C(=O)O)N2C(=O)[C@@H](NC(=O)CSc3ccncc3)[C@H]2SC1`, the result was inactive.
The same measure, in the same setting: with `Cc1ccc(Nc2c(F)cccc2Cl)c(CC(=O)O)c1` the entry was “inactive”.
Still for that read-out and setting: with `CC1=C2[C@@H]([C@H](C)CC[C@H]2/C=C(\C)C(=O)O)[C@H](O)C1` the entry was “inactive”; with `Nc1ccc(N=Nc2ccc(N)cc2)cc1`, “inactive”.
Same read-out and setting: the entry for `Cc1ccc(S(=O)(=O)NC(=O)NC2CCCCC2)cc1` is “inactive”.
For `CC(=O)OC(C)C[N+](C)(C)C` (stereo not given), the outcome was inactive.
Same read-out and setting: with `CC[C@H]1OC(=O)[C@H](C)[C@@H](O[C@H]2C[C@@](C)(OC)[C@@H](O)[C@H](C)O2)[C@H](C)[C@@H](O[C@@H]2O[C@H](C)C[C@H](N(C)C)[C@H]2O)[C@](C)(O)C[C@@H](C)/C(=N\OCOCCOC)[C@H](C)[C@@H](O)[C@]1(C)O` the entry was “inactive”.
Take `COC(CC(C)CCCC(C)(C)O)OC` (stereo not given): the result was inactive.
Take `COc1ccc(C2C(=O)c3ccccc3C2=O)cc1`: the result was inactive.
In the case of `CCO[Si](C)(CCCOCC1CO1)OCC` (stereo not given), the outcome was inactive.
Consider `Cc1cccc(C)c1NC(=O)c1cc(S(N)(=O)=O)c(Cl)cc1O`, for which the outcome was inactive.
Still for that read-out and setting: with `O=C1[C@@H]2[C@H]3CC[C@H](C3)[C@@H]2C(=O)N1CCCCN1CCN(c2ncccn2)CC1` the entry was “inactive”; with `COc1ccc(N)c([N+](=O)[O-])c1`, “inactive”; with `CCCCC(CC)COS(=O)(=O)O` (stereo not given), “inactive”.
On to `C=C(C)c1ccccc1`, for which the outcome was inactive.
Same read-out and setting: the entry for `CC[C@H]1OC(=O)[C@H](C)[C@@H](O[C@H]2C[C@@](C)(OC)[C@@H](O)[C@H](C)O2)[C@H](C)[C@@H](O[C@@H]2O[C@H](C)C[C@H](N(C)C)[C@H]2O)[C@](C)(O)C[C@@H](C)CN(C)[C@H](C)[C@@H](O)[C@]1(C)O` is “inactive”; for `CCN(Cc1cccc(S(=O)(=O)O)c1)c1ccc(C(=C2C=CC(=[N+](CC)Cc3cccc(S(=O)(=O)O)c3)C=C2)c2ccccc2S(=O)(=O)[O-])cc1` it is “inactive”.
The same measure, in the same setting: the entry for `CC(C)C(O)C(C)(C)CO` (stereo not given) is “inactive”.
Same read-out and setting: with `Cc1ccccc1S(N)(=O)=O` the entry was “inactive”; with `CCCCCCCCCCCCCCCCCC(=O)OCC(CC)CCCC` (stereo not given), “inactive”; with `CCN(CC)C(=O)/C(C#N)=C/c1cc(O)c(O)c([N+](=O)[O-])c1`, “inactive”.
With `CSSc1ccoc1C`, the result was inactive.
Still for that read-out and setting: with `O=C(O)CCCc1c[nH]c2ccccc12` the entry was “inactive”; with `Cc1ccc2c(c1[N+](=O)[O-])C(=O)c1ccccc1C2=O`, “inactive”.
Same read-out and setting: with `COC(=O)c1sccc1S(N)(=O)=O` the entry was “inactive”; with `O=C(O)CO`, “inactive”.
Consider `CC1=CC[C@@H]2C[C@H]1C2(C)C`, for which the activation is 0.18% [at 13.2 µM] (inactive).
As to `O=C1OC[C@H](Cc2cccc(O)c2)[C@H]1Cc1cccc(O)c1`, the result was inactive.
Turning to `BrC(Br)C(Br)Br`, the outcome was inactive.
For the compound `CC(=O)NNC(C)=O`, the outcome was inactive.
The same measure, in the same setting: with `CC(CN(CCN(CC(C)OCCO)CC(C)OCCO)CC(C)OCCO)OCCO` (stereo not given) the entry was “inactive”; with `COc1cc(C(C)=O)ccc1OCCCN1CCC(c2noc3cc(F)ccc23)CC1`, “inactive”; with `c1ccc2sc(SSc3nc4ccccc4s3)nc2c1`, “inactive”.
On the same count and under the same terms, with `O=C(Oc1ccccc1)c1ccc2ccccc2c1O` the entry was “inactive”.
With `CCC(CO)(CO)CO`, the outcome was inactive.
Turning to `CC(CO)(CO)C(=O)O`, the result was inactive.
The same measure, in the same setting: with `CCN(CC)C(=O)N1CCN(C)CC1` the entry was “inactive”.
On the same count and under the same terms, with `O=C(O)CN1C(=O)c2cccc3cccc(c23)C1=O` the entry was “inactive”; with `Cc1ccc(N(CCO)CCO)cc1`, “inactive”.
Consider `C=CC(=O)O`, for which the outcome was inactive.
